Among all 310,000 compounds or so, about 17,000 (5.5%) were called active. Where a call stands in place of a potency, no number is given. Inconclusive results (about 11%) are left out. Calls come from the whole dose curve; as a rule, active = well fitted inhibition curve with a large enough effect; inconclusive = small, poorly fitted or top-dose-only effect, or effect the other way; inactive = no such curve, though single readings can be large or run the other way. The sample as a whole holds a higher share of actives than the screen did.
Potency is the fitted concentration of half-maximal effect.

The target of this assay is Nuclear receptor ROR-gamma (Mus musculus) (UniProt P51450). Briefly: qHTS for inhibitors of ROR gamma transcriptional activity. Note: nearly all actives have a fitted effect of over 60% in size. As to conditions: Drosophila S2 Gal4-RORgamma UAS-luciferase reporter, 20 h; series mostly up to 53.6 µM. Summed up: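 Stably transfected Drosophila Schneider cells are the test system, with ROR gamma fused to Gal4 and luciferase under UAS control; luminescence is read after 20 hr of 700 uM copper sulfate induction at ambient temperature.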
Chain of Nuclear receptor ROR-gamma (Mus musculus) (P51450 whole entry, looked up, the tested form may be a part): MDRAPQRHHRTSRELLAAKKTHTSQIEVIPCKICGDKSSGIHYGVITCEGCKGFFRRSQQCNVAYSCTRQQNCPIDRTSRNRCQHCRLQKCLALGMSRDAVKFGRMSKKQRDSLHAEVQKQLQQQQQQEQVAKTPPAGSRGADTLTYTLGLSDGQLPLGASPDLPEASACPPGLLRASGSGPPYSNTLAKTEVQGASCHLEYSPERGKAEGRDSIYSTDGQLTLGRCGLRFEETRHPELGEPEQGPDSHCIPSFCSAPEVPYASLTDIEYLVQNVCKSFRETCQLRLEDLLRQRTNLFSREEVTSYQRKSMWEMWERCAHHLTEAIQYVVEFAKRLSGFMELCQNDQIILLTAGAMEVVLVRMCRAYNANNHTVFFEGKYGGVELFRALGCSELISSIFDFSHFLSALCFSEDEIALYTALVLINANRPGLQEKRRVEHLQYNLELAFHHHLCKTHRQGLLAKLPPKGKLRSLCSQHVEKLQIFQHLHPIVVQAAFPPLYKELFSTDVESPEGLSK
In general terms: qHTS replaces the single test concentration by a dilution series.
Turning to `COc1cc(S(=O)(=O)N2CCN=C2c2ccccc2)ccc1Cl`, the Potency result was “inactive”.
Same read-out and setting: under `CCc1ccc(CN(C)C(=O)C2CCC(=O)N(Cc3cccc(OC)c3)C2)nc1` (centres undefined) stands “inactive”.
Regarding `COc1ccc(NC(=S)NCC2CCN(c3ccc(OC)cc3)C2)cc1` (centres undefined), the Potency is 3.16 µM (active).
The same measure, in the same setting: in the case of `Cc1ccc(S(=O)(=O)NNC(=O)/C=C/c2cccc(F)c2)cc1` it was “inactive”.
Same read-out and setting: in the case of `COc1ccc(C(C(=O)NC2CCCCC2)N(C(=O)c2snc(C(N)=O)c2N)c2ccccc2OC)cc1` (centres undefined) it was “inactive”; in that of `O=C(NC(=S)Nc1ccc(Cl)c(C(=O)O)c1)c1cncc(Br)c1`, “inactive”.
Take `CC(C)[C@H](NC(=O)N1CCn2c1nc1ccccc12)C(=O)NCCc1ccccc1`: the Potency result was “inactive”.
Turning to `Fc1ccc(/C=N/Nc2nc(-c3cccnc3)nc3ccccc23)cc1`, the Potency entry is “inactive”.
On the same count and under the same terms, under `CC1CN(C(=S)Nc2ccc(Br)cc2Cl)CC(C)O1` (centres undefined) stands 12.6 µM (active); under `O=C(Cc1ccccc1)Nc1ccc(NC(=O)c2cccnc2)cc1`, “inactive”.
Still for that read-out and setting: under `O=C(CCCn1c(=O)[nH]c2cc(Cl)ccc2c1=O)NCCN1CCN(c2ccccc2)CC1` stands “inactive”; under `COc1ccccc1CNC(=O)C1CCN(S(=O)(=O)c2ccc3c(c2)CC(C)N3C(=O)C2CC2)CC1` (centres undefined), “inactive”; under `CCOC(=O)N1CCN(C(=O)c2cn(C)c3ccc(S(=O)(=O)N4CCCC4)cc3c2=O)CC1`, “inactive”.
Take `Cc1cc(C)cc(NC(=O)C2CCCN(S(=O)(=O)c3ccc4[nH]c(=O)ccc4c3)C2)c1` (centres undefined): the Potency entry is “inactive”.
On the same count and under the same terms, in the case of `Cc1ccc(S(=O)(=O)N(CCCN(C)C)Cc2ccc3c(c2)OCO3)cc1` it was “inactive”; in that of `CN(C)c1nc(NN)nc(Nc2ccc(F)cc2)n1`, 7.94 µM (active).
Regarding `COc1cccc(NC(=S)NCc2ccco2)c1`, the Potency is 11.2 µM (active).
As to `CCCCCc1ccc(-c2cn(Cc3ccc4ccccc4c3)nn2)cc1`, the Potency entry is “inactive”.
In the case of `COc1cccc(-c2noc(C3CCCN(C(=O)c4ccc(F)cc4)C3)n2)c1` (centres undefined), the activity change, negative = inhibition is -2.97% [at 1.91 µM] (inactive).
Consider `CCOC(=O)c1ccc(NC(=O)c2cccnc2)cc1`, for which the Potency entry is “inactive”.
`COC(=O)c1ccccc1NC(=O)CSc1n[nH]c(-c2ccncc2)n1`: the Potency result is “inactive”.
Still for that read-out and setting: under `CCOc1ccccc1NC(=S)N1CCN(c2cccc(C)c2C)CC1` stands 6.31 µM (active); under `CCc1ccccc1NC(=O)NCCN1CCCCC1`, “inactive”; under `CCc1nnc(NC(=O)CSCc2cc(=O)n3cc(C)sc3n2)s1`, “inactive”.
For the compound `C=CCOC(=O)C1=C(C)OC(N)=C(C#N)C1c1ccc(F)cc1` (centres undefined), the Potency result is “inactive”.
The same measure, in the same setting: under `Cc1cccc(NC(=S)Nc2ccc3cn[nH]c3c2)c1` stands “inactive”; under `O=C(Nc1nnc(-c2ccc(F)cc2)s1)c1c(F)cccc1Cl`, “inactive”.
The same measure, in the same setting: in the case of `CCCCCCC(O)(CCN1CCCCC1)c1ccccc1` (centres undefined) it was “inactive”; in that of `Cc1cccc(-n2cc(CN3CCN(C(=O)c4ncn[nH]4)CC3)c(-c3cccc(F)c3)n2)c1`, “inactive”.
With `CS(=O)(=O)Nc1ccccc1N=C(c1ccccc1)c1ccccc1`, the activity change, negative = inhibition is -31.1% [at 1.91 µM] (inactive).
As to `CCCCC(CC(C)O)c1n[nH]c(=S)n1-c1ccccc1` (centres undefined), the Potency entry was “inactive”.
The same measure, in the same setting: in the case of `O=C(/C=C\NCC(=O)c1ccccc1)c1ccccc1` it was “inactive”.
Take `COCC(=O)N1CCc2ccc(NC(=O)c3ccccc3Cl)cc2C1`: the activity change, negative = inhibition is 8.09% [at 1.91 µM] (inactive).
As to `COc1cc(/C=N/NC(=O)c2ccc(N3CCCC3=O)cc2)ccc1O`, the Potency result is “inactive”.
For the compound `CCOc1ccccc1N1CN(Cc2ccccc2)CNC1=S`, the Potency is 4.47 µM (active).
In the case of `C=CCNC(=S)N/N=C/c1ccc(OCc2ccccc2)cc1`, the Potency entry was “inactive”.
Turning to `CCN(CC)S(=O)(=O)c1ccc(-c2cn3ccc(C)cc3n2)cc1`, the Potency result is “inactive”.
Regarding `S=c1[nH]nc(-c2cccs2)n1/N=C/c1cn(-c2ccccc2)nc1-c1ccc(Cl)cc1`, the Potency entry is “inactive”.
On the same count and under the same terms, under `CCc1nnc(NC(=O)C2CCCN2S(=O)(=O)c2ccccc2)s1` (centres undefined) stands “inactive”; under `CCN(CC)S(=O)(=O)c1ccc(C(=O)N2CCN(C3=NS(=O)(=O)c4ccccc43)CC2)cc1`, “inactive”.
On the same count and under the same terms, in the case of `CC(=O)N1c2ccc(S(=O)(=O)N3CCCC(C(=O)Nc4ccc(C)cc4C)C3)cc2CC1C` (centres undefined) it was “inactive”; in that of `Clc1ccc(CN2CCN(/N=C/c3cccnc3)CC2)cc1`, “inactive”; in that of `Cc1cccc(NC(=S)NCCc2ccc(F)cc2)c1C`, 2 µM (active).
Turning to `COc1cc2cc(CN(CCN3CCCC3)C(=O)Nc3ccccc3Cl)c(=O)[nH]c2cc1OC`, the Potency result is “inactive”.
Still for that read-out and setting: under `COCCN(C(=S)Nc1ccccc1OC)C1CCN(C(C)C)CC1` stands “inactive”.
For `CC(C)(C)NC(=O)C(=O)NN=C1CCCCCCC1`, the Potency entry was “inactive”.
Take `CCN(Cc1ccccc1)C(=O)CN1C(=S)NC(C)(C)CC1C` (centres undefined): the Potency was 11.2 µM (active).
The same measure, in the same setting: under `Cc1ccc2[nH]c(=O)c(CN(C)S(=O)(=O)c3cccc4nonc34)cc2c1` stands “inactive”.
Turning to `COc1cccc2sc(NNC(=O)c3nc4ccccc4s3)nc12`, the Potency is 3.55 µM (active).
As to `N#Cc1c(-c2ccccc2)cc(-c2ccccc2)nc1SCC(=O)O`, the Potency result was “inactive”.
For `CCN(CC)CCn1c(N)c(S(=O)(=O)c2ccccc2)c2nc3ccccc3nc21`, the Potency entry was “inactive”.
Take `CCC(=O)/C(=C(/O)c1ccccc1)c1nc2ccccc2[nH]1`: the Potency was 6.31 µM (active).
As for `CC(C)C(NC(=O)c1ccc(Cl)cc1)C(=O)O` (centres undefined), the Potency result is “inactive”.
The same measure, in the same setting: under `Cc1nc([N+](=O)[O-])cn1CC(=O)Nc1ccc(Cl)cc1` stands “inactive”; under `CC(NC(=S)Nc1ccccc1)C1COc2ccccc2O1` (centres undefined), 6.31 µM (active); under `COc1cc(OC)cc(C(=O)Nc2ccc(S(=O)(=O)Nc3cc(C)on3)cc2)c1`, “inactive”.
As for `O=C(Nc1ccc([N+](=O)[O-])cc1)OCCc1ccccn1`, the Potency entry was “inactive”.
As for `Cc1cccc(NC(=O)COC(=O)CCc2ccccc2)c1C`, the activity change, negative = inhibition was -18.4% [at 1.91 µM] (inactive).
Regarding `CCOC(=O)C1C(c2ccc(O)cc2)NC(=O)NC1(O)C(F)(F)F` (centres undefined), the Potency entry was “inactive”.
With `CC(C)(C)c1nnc(N/N=C/c2ccc(O)cc2)n(N)c1=O`, the Potency was 1.26 µM (active).
Still for that read-out and setting: in the case of `COCCNC(=O)C(c1ccc(C)cc1)N(C(=O)CCC(=O)Nc1ccccn1)c1cccc(C)c1` (centres undefined) it was “inactive”.
Still for that read-out and setting: under `COc1cc2[nH]c(=S)n(Cc3ccc(C)o3)c(=O)c2cc1OC` stands 5.01 µM (active).
Same read-out and setting: in the case of `CCN(CC)CCN(C(=O)c1ccc(S(=O)(=O)N2CCOCC2)cc1)c1nc2cc3c(cc2s1)OCCO3` it was “inactive”.
With `O=C(CNC(=O)c1cccnc1)N/N=C/c1cccnc1`, the Potency entry is “inactive”.
As to `COc1ccc(C(=O)CCc2ccccc2O)c(OC)c1`, the activity change, negative = inhibition was 3.95% [at 1.91 µM] (inactive).
For the compound `CC(NC(=O)C(=O)Nc1nccs1)c1ccccc1` (centres undefined), the Potency result is “inactive”.
Still for that read-out and setting: in the case of `O=C(Cn1c(=O)sc2ccccc21)Nc1nc2c(s1)CCCC2` it was “inactive”.
In the case of `CN(Cc1ccc(F)cc1Cl)S(=O)(=O)c1cccs1`, the Potency result is “inactive”.
Same read-out and setting: in the case of `O=C(NCCc1ccccc1)c1ccc2c(c1)N(Cc1ccccc1)CCS2` it was “inactive”; in that of `O=c1c(O)c(-c2ccc(O)cc2)oc2ccccc12`, 7.94 µM (active).
For the compound `O=C(Nc1ccc(S(=O)(=O)Nc2ncccn2)cc1)C12CC3CC(CC(C3)C1)C2`, the Potency result is “inactive”.
For `Cc1cc(=O)n2nc(N3CCCC(C(=O)NCc4cccc(Cl)c4)C3)sc2n1` (centres undefined), the Potency entry was “inactive”.
For the compound `Cc1cccc(C(=O)OCC(=O)Nc2ccc(F)cc2)c1`, the Potency result was “inactive”.
As to `COc1ccccc1-n1nnnc1S(=O)(=O)Cc1ccc(Cl)cc1`, the Potency is 11.2 µM (active).
Still for that read-out and setting: in the case of `COc1ccc(C(=O)NC2CC2)cc1OC1CCN(Cc2ccc(SC)cc2)CC1` it was “inactive”.
On the same count and under the same terms, under `N#Cc1ccc(/C=C2\CCn3c2nc2cc(C(=O)O)ccc2c3=O)cc1` stands “inactive”; under `CCN(CC)S(=O)(=O)c1ccc(N2CCOCC2)c(NC(=O)C2CSC3(C)CCC(=O)N23)c1` (centres undefined), “inactive”.
The same measure, in the same setting: in the case of `Cc1cc(/C=N/n2cnnc2)c(C)n1-c1cccc(C(=O)O)c1` it was “inactive”; in that of `Cc1cc(C)c(C#N)c(N2CCC(C(N)=O)CC2)n1`, “inactive”.
For `CC(=O)N1CCSc2ccc(S(=O)(=O)N3CCC(C)CC3)cc21`, the Potency entry is “inactive”.
Still for that read-out and setting: under `COc1ccc(C)cc1S(=O)(=O)Nc1cccc(Cl)c1Cl` stands “inactive”; under `Cc1cc(O)ccc1-c1cnc2ccccc2n1`, “inactive”.
Still for that read-out and setting: in the case of `COc1cc(/C=C(\C#N)c2nc3c(s2)CC(C)CC3)ccc1O` (centres undefined) it was 1.41 µM (active).
With `COc1cc(N=Cc2c(O)[nH]c3ccccc23)cc(OC)c1OC`, the Potency entry was “inactive”.
Same read-out and setting: in the case of `CCCCn1c(CCCNC(=O)CC)nc2ccccc21` it was “inactive”; in that of `COc1cc(/C=N/NC(=O)c2ccccc2)ccc1OS(=O)(=O)c1ccccc1`, “inactive”.
On the same count and under the same terms, in the case of `OC(CNCCc1ccc(Cl)cc1Cl)COc1ccccc1` (centres undefined) it was “inactive”; in that of `CCOc1cc(NC(=S)NCc2ccco2)c(OCC)cc1NC(=O)c1ccco1`, 1.12 µM (active).
Turning to `CS(=O)(=O)N1CCN=C1SCc1ccc(F)cc1`, the Potency entry is “inactive”.
The same measure, in the same setting: in the case of `O=C(CNC(=O)OCc1ccccc1)NC1CCCCNC1=O` (centres undefined) it was “inactive”; in that of `COc1ccnc2c1c(=O)n(Cc1cccc(F)c1)c(=O)n2C`, “inactive”; in that of `O=C(Nc1ccccc1C(F)(F)F)N1CCCC1c1cccnc1` (centres undefined), “inactive”.
Still for that read-out and setting: in the case of `CN(C)/N=C/c1cc(Cl)cc([N+](=O)[O-])c1O` it was 11.2 µM (active); in that of `Cc1cc(N2CCCC2)n2nc(C)c(-c3ccccc3)c2n1`, “inactive”; in that of `CC(C)C[C@@H](COc1ccccc1)N1CCN(CC(C)C)CCC1=O`, “inactive”.
In the case of `COc1ccc(NC(=O)c2cc([N+](=O)[O-])ccc2NC(=O)CNC2CCCCC2C)c(OC)c1` (centres undefined), the Potency entry was “inactive”.
Same read-out and setting: in the case of `Cc1cc(C)n(-c2cc(Oc3ccccc3)ncn2)n1` it was “inactive”; in that of `CCCn1c(=O)c(C(=O)Nc2cc(C)ccn2)c(O)c2ccccc21`, “inactive”.
As to `COc1ccc(S(=O)(=O)N(CC(=O)N/N=C/c2ccccc2C(=O)O)c2ccccc2OC)cc1`, the Potency result was “inactive”.
Same read-out and setting: in the case of `COCc1nnc(NC(=O)c2ccc3c(c2)OCO3)s1` it was “inactive”; in that of `CC(OC(=O)c1ccc2ccccc2n1)C(=O)c1ccccc1` (centres undefined), “inactive”.
Still for that read-out and setting: in the case of `S=C(NCCCc1ccccc1)Nc1ccc(Br)cc1` it was 8.91 µM (active).
Regarding `CNC(=S)N/N=C/c1ccc(OCc2ccccc2)c(Br)c1`, the Potency was 1.26 µM (active).
Still for that read-out and setting: in the case of `Cc1cc(C)n(CCC(=O)N2CCN(S(=O)(=O)c3ccc(C)c(C)c3)CC2)n1` it was “inactive”.
Still for that read-out and setting: under `O=C(NC1CCCC1)C(=O)c1c[nH]c2ccccc12` stands “inactive”; under `NNC(=O)c1ccc(Cl)cc1Cl`, “inactive”.
In the case of `COCC1CCN(C(=O)c2ccc3oc(Cc4ccccc4)nc3c2)C1` (centres undefined), the Potency entry is “inactive”.
Same read-out and setting: in the case of `Cn1c(NC(=O)c2ccccc2)nc2ccccc21` it was 1 µM (active).
Still for that read-out and setting: in the case of `Cc1cccc(NC(=O)NC(=S)NC(=O)c2ccccc2)c1` it was 2.51 µM (active).

Source of the values: PubChem BioAssay AID2551 (National Center for Advancing Translational Sciences (NCATS), 2010).
